{"source": "paper PMC12136788", "binders": {"B1": {"name": "chr5:141234466:141234467:-_ENSMUSG00000000149_ENSMUST00000000153|mus_mus|motif|central (ssRNA)", "RNA": "GGGAGUUCUACAGUCCGACGAUCAGGACAAUAGUCAAGGGUAACAGUGAAAUUAAAAUUAAAAAAAAAAAUACAAACGCCGGAGGUCUGGGAGAAACCUGACUACAAUCUACGUGGAGAAACUUGUAAAUGACUCCAGCCUGGCAACAGAGGAUUGAGCAUCA"}, "B2": {"name": "chr2:114709107:114709108:+_ENSG00000115091_ENST00000536059|hu_mus|FALSE|FALSE (ssRNA)", "RNA": "GGGAGUUCUACAGUCCGACGAUCAGAGAGGACAAUGUUCUUGUAGAGAGGACGCCGGACAUCAAUGGGGCAAUUCUGAAUGACUUCAUCUACAACUUCUGAGAUAGGUUGUGUAAAAUCUGGAUUAGCAAACUCUGGAUGGAACAACAGAGGAUUGAGCAUCA"}, "B3": {"name": "chr20:21346065:21346066:+_ENSG00000088930_ENST00000377191|hu_hu|FALSE|FALSE (ssRNA)", "RNA": "GGGAGUUCUACAGUCCGACGAUCUCCUGGAAGCAUUACAGCUUUAAAAAUGUAAUCUUCAGCAAACUGUGGGUCUUUAAAAUUAAUACUGACUACAGUGUUCUGUGUCAGAUCCCUUAACAUAGGAACAGGAGAACAUACUAUCAACAGAGGAUUGAGCAUCA"}, "B4": {"name": "chr1:220276048:220276049:+_ENSG00000067704_ENST00000302637|hu_hu|hu_hu_hu_mus_True|8_28 (ssRNA)", "RNA": "GGGAGUUCUACAGUCCGACGAUCGCAAAUUGCCUGGUUGGCGGGAAUUGUCCAAGGCUGGGUGGUCCAAACUAAAACGCUAACAGGGGAUGAGGCAUCUGUAAGAGAUGCCAAUUUCGGAGGAGGUUUUAAGAGAGGGAAUCUCAACAGAGGAUUGAGCAUCA"}, "B5": {"name": "chr2:9570881:9570882:+_ENSG00000119203_ENST00000238112|hu_mus|hu_hu_hu_mus_False|28_58 (ssRNA)", "RNA": "GGGAGUUCUACAGUCCGACGAUCACUUGUCUUCUGAAGGAACCAGGGCAGGGCUCCACAGUGAUCCAAAUGGAAAUGACUAAUUAACAGAAGGUCGAUCUCAGCUGGGUCAAUUAAGUCAAUGUAAGGAAGGGCAUCCAUUCCCAACAGAGGAUUGAGCAUCA"}, "B6": {"name": "chr1:220276048:220276049:+_ENSG00000067704_ENST00000302637|hu_hu|hu_hu_hu_mus_True|48_78 (ssRNA)", "RNA": "GGGAGUUCUACAGUCCGACGAUCGCAAAUUGCCUGGUUGGCGGGAAUUGUCCAAGGUUGUGUGGUCCAAACUAAAACGCUAACAGGAGAUGAACCAUCUGUAAGAGACUCCAACUUCGGAGGAGGUCUCAGGAGGGGGAAUCUCAACAGAGGAUUGAGCAUCA"}, "B7": {"name": "chr1:59924863:59924864:+_ENSMUSG00000067336_ENSMUST00000087435|mus_hu|FALSE|FALSE (ssRNA)", "RNA": "GGGAGUUCUACAGUCCGACGAUCGCUGCCAAAUUUUAGCCGGGGCUCUUUUGUUGAAUUUUUGGUGUUCAAAGGCAAACUAGUAGGUCUCUUGGGAAGGUUCUGCUGCUUGGGGAGAGGAUAGAUCUGAGUAGGCAGAACAUCCAACAGAGGAUUGAGCAUCA"}, "B8": {"name": "chr17:13115065:13115066:+_ENSMUSG00000068039_ENSMUST00000151287|mus_hu|motif|central (ssRNA)", "RNA": "GGGAGUUCUACAGUCCGACGAUCAAUAGUUGCUCCAGAAGCUUUGGCAAUGCGUUUAAGGUCCCUUUUUAAAACUCUUCGGACUGCCAUAGCACCAGCCUCCACAAAAUACUUCAGACACAUAUCAUCAAUUCCACCAGUGGUCAACAGAGGAUUGAGCAUCA"}, "B9": {"name": "chr7:112906983:112906984:-_ENSMUSG00000036862_ENSMUST00000078482|mus_mus|FALSE|FALSE (ssRNA)", "RNA": "GGGAGUUCUACAGUCCGACGAUCUGGGGAGAUAACUGGAGUCCCUGGUGGUGCAUUUUCACGGAGCACAGCCUCACUACUAGUUCUGGGAAAGCGGGGUCCACGCUCAGGCUCUCCCUGUAUUCCAACAACGACCACACCAGUCAACAGAGGAUUGAGCAUCA"}, "B10": {"name": "chr12:48362563:48362564:+_ENSG00000134291_ENST00000256686|hu_hu|hu_hu_hu_mus_False|18_58 (ssRNA)", "RNA": "GGGAGUUCUACAGUCCGACGAUCUCCGUCAAGCCCUUCGAUAGACCCUUGCGGGGGAAACUGUAAUCACUUUGUAUUUCUAAAAAAAAGAAACGCCAAAAACUUUCCAAAAAGCGGUUCAAAAAGCAGGCGGGAGGGGGAGGUCAACAGAGGAUUGAGCAUCA"}, "B11": {"name": "chr4:140556289:140556290:+_ENSMUSG00000036622_ENSMUST00000037055|mus_mus|mus_mus_mus_hu_False|18_68 (ssRNA)", "RNA": "GGGAGUUCUACAGUCCGACGAUCGAUGGAGCUCACCAGGCCCCCUUUUGCCGUGCAGAACCCUGUGCGAGUCACCACUGCCAGGACGUGCGGUCCCACAUAGGCCCGGGCCUGCAAAAUGAGGGUGCCGCAGAAGAGUGUGUGCAACAGAGGAUUGAGCAUCA"}, "B12": {"name": "chr2:176857141:176857142:-_ENSG00000144320_ENST00000272748|hu_hu|motif|central (ssRNA)", "RNA": "GGGAGUUCUACAGUCCGACGAUCUUUUUGUAAUCUCUGAUUUUUUUCCCUAAAUUCUUCCAAUGCUUGAAUUUCCUUAUCGGUACUUUCUAGAACUUCUACAGUUGAAGGUUUUGUCCUCCAUCGAGAAAAUAAUCCACCCAUCAACAGAGGAUUGAGCAUCA"}, "B13": {"name": "chr4:144461564:144461565:+_ENSG00000153147_ENST00000283131|hu_hu|motif|central (ssRNA)", "RNA": "GGGAGUUCUACAGUCCGACGAUCCCUCCCUUGUUGAAUGACUAUUGAAUCCAGUCUGAGUUUCAUCUCAGCACGUUCGGCGGUUCUUUCUUCUACAGUGUUAUCAGUUAUAAAGCGGAACACUCUGACUGUCUUAGUCUGCCCCAACAGAGGAUUGAGCAUCA"}, "B14": {"name": "chr12:493273:493274:-_ENSG00000073614_ENST00000399788|hu_mus|hu_hu_hu_mus_False|28_108 (ssRNA)", "RNA": "GGGAGUUCUACAGUCCGACGAUCUUUUCUCUCUACCACAGGGAUCUUCAAUGUAGAUCCUUGAAGUUCCCAAAAUUUUGCCAGUUGAUCCAAGAAGUCCAAUCUUACUCUGGUCAUUGCCUCAAGUUCAUUCAGGCGCUGGACCAACAGAGGAUUGAGCAUCA"}}, "note": "Whole data set: some 24,000 sequences, median “enrichment r” near 0.99, cut for the highest 2% near 3.7. Only a selection was taken, and the highest values are over-represented in it overall.", "data": [{"molecular_target": "T1, UNK ZnF1-3 (human, UniProt Q9C0B0 31-174)", "T1 sequence": "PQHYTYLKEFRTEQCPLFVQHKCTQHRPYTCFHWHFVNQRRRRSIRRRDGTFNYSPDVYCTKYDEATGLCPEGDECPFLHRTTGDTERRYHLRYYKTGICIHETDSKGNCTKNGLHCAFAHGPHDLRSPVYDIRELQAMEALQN", "test": "nsRBNS (natural sequence RNA bind-n-seq); RBNS binding buffer (assumed for nsRBNS): 25 mM Tris pH 7.5, 150 mM KCl, 3 mM MgCl2, 0.01% Triton X-100, 500 ug/ml BSA, 20 U/ml SUPERase-In, 4 C; UNK is unkempt and MSI1 is Musashi-1; names of the RNAs are library labels; protein concentration not given here; high values mean tight binding", "units": {"binding signal": "enrichment R"}, "values": [{"binder": "B1", "binding signal": 11.3}, {"binder": "B2", "binding signal": 1.28}, {"binder": "B3", "binding signal": 1.24}, {"binder": "B4", "binding signal": 2.55}, {"binder": "B5", "binding signal": 1.47}, {"binder": "B6", "binding signal": 1.31}, {"binder": "B7", "binding signal": 1.44}, {"binder": "B8", "binding signal": 1.25}, {"binder": "B9", "binding signal": 0.989}, {"binder": "B10", "binding signal": 1.93}, {"binder": "B11", "binding signal": 0.954}, {"binder": "B12", "binding signal": 0.655}, {"binder": "B13", "binding signal": 0.923}, {"binder": "B14", "binding signal": 0.902}]}]}
